# Screens deposited in PubChem by National Center for Advancing Translational Sciences (NCATS).
# Many of the other results were omitted from the sample, so hits are more common in it than they were.
# IL-1B inflam inh: inhibitors of inflammasome signaling (IL-1 beta secretion). activity change, % at 57.5 µM. 4.7% of 360,000 active. THP-1 LPS/ATP IL-1B secretion, AlphaLISA, 16 h; hits give low values. AID 743279; in the data active = activity change below about -50%; inconclusive = mostly about -30% to -49%
#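 Secreted IL-1B measured by AlphaLISA bead assay after 16 h compound exposure of THP-1 cells; compounds (final up to 57.5 uM) added 1 h before LPS (250 ng/mL) and ATP (1.25 mM) stimulation; lower signal means less secretion.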
# DT40 TDP1 no CPT: qHTS for Inhibitors of human tyrosyl-DNA phosphodiesterase 1 (TDP1): qHTS in cells in absence of CPT. DT40 Tdp1-/- hTDP1 cells, no CPT, ATP luminescence, 48 h. 15% of 420,000 active. AID 686978, 2013. Potency, µM (series often up to 46.2 µM), without a hit: top-dose activity change, negative = growth inhibition, usual class: inhibitors; also: potency is read from the fitted curve at half-maximal effect; nearly all actives have a fitted effect of over 55% in size
#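 A cellular qHTS used chicken DT40 cells lacking endogenous Tdp1 but carrying stably transfected human TDP1. Compounds were applied without camptothecin, and cell growth kinetics were judged by ATP-dependent luminescence after ≥48 hr.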
# DT40 TDP1 CPT: DT40-hTDP1 cell growth loss with CPT; chicken DT40 Tdp1-/-;hTDP1 cells + 20 nM CPT, ATP luminescence, 48 h; 12% of 420,000 active; AID 686979; Potency, µM (top dose mostly 46.2 µM), for inactives: top-dose activity change, negative = growth inhibition, most hits filed as inhibitors; also: potency is read from the fitted curve at half-maximal effect; nearly all actives have a fitted effect of over 55% in size
#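 Chicken DT40 Tdp1-/- cells stably complemented with human TDP1 were seeded at 400 cells/well in medium containing 20 nM camptothecin, exposed to pin-transferred compounds, and grown at 37 °C for at least 48 hr. Viability was read as ATP luminescence.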
# HT1080NT lethal: kills 2HG-producing HT-1080-NT fibrosarcoma cells. Potency, µM (doses to about 46.1 µM), inactives show at the top dose activity, negative = less viability, usual class: cytotoxic. AID 686970. HT-1080-NT fibrosarcoma viability, CellTiter-Glo ATP luminescence, 48 h. 1.6% of 360,000 active;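 also: NT is the 2HG producing partner of a matched IDH1 knockdown line; potency is read from the fitted curve at half-maximal effect; 0% = DMSO-treated cells and -100% = media-only wells without cells; nearly all actives have a fitted effect of over 55% in size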
#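 Fibrosarcoma NT cells, 750 per well in 5% FBS RPMI, were exposed to compound for 48 hours. Viability: CellTiter-Glo luminescence.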
# 12-LOX inh: ALOX12 (human) lipoxygenase inhibition; AID 1671190; purified 12hLO, xylenol orange hydroperoxide absorbance; P18054; Potency, µM (highest dose often 108 µM), without a hit: at the highest dose activity change, negative = inhibition, most hits filed as inhibitors; 1.1% of 580,000 active; also: potency is read from the fitted curve at half-maximal effect
# Target sequence (P18054 whole entry, looked up): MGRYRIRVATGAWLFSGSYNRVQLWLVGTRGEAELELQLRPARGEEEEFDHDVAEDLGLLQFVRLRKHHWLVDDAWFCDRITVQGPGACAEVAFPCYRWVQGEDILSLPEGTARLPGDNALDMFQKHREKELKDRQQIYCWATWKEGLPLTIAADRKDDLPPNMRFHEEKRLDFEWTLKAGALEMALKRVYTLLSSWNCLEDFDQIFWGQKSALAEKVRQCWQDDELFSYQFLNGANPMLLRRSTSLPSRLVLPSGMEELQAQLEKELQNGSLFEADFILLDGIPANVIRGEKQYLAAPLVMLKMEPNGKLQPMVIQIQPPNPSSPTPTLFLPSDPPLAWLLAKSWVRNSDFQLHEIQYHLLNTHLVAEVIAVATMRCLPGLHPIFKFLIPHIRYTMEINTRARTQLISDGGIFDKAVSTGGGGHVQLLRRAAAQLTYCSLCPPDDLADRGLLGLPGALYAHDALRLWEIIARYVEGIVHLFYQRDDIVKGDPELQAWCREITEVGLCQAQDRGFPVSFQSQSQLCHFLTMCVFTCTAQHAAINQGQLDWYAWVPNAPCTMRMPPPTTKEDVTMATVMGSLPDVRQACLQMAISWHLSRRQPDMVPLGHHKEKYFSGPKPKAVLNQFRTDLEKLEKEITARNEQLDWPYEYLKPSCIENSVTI
#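 Hydroperoxide product was detected by ferrous iron/xylenol orange as the 573 to 405 nm absorbance ratio. Arachidonic acid at 40 uM (final) was turned over for 30 min at room temperature by 150 nM human 12hLO, pH 7.0 Hepes buffer, after 15 min compound preincubation.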
# HT1080 IDH1KD tx: HT-1080 IDH1 knockdown cell toxicity (counter line). HT-1080 IDH1 knockdown viability, ATP luminescence, 48 h. Potency, µM (highest dose often 46.1 µM), for inactives: top-dose activity, negative = toxicity, actives largely listed as cytotoxic. 2% of 360,000 active. AID 686971;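 also: potency is read from the fitted curve at half-maximal effect; 0% = DMSO wells and -100% = cell-free medium wells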
#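 In this qHTS, HT-1080 cells depleted of IDH1 are exposed for 48 h at 37 °C to compound titrations. Toxicity is scored from CellTiter-Glo luminescence, with DMSO as full viability and medium alone as none.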
# Numbers without * were called inactive; ? = inconclusive; . = no result shown; ! = a repeat was not active; [ ] = another dose, or the depositor's remark. Unless noted, calls follow the shape of the dose curve; as a rule, active = well fitted curve in the direction sought with a large enough effect; inconclusive = small, poorly fitted or top-dose-only effect, or another doubt; inactive = no such curve, though single readings can be large; an effect the other way counts as inactive or inconclusive. Unless noted, % is scaled to controls: 0 for no effect and ±100 for the full control effect.
SMILES,IL-1B inflam inh,DT40 TDP1 no CPT,DT40 TDP1 CPT,HT1080NT lethal,12-LOX inh,HT1080 IDH1KD tx
COc1nc2ccccc2cc1-c1noc(-c2cccc(C)c2)n1,.,.,.,.,6.8%,.
Cc1nnc(Sc2cc(C(=O)NC3CC3)c3ccccc3n2)s1,-6.5,7.31µM*,?,11.4%,7.0%,6.4%
Cc1cccc(C)c1NC(=O)CN(C)Cc1coc(-c2ccccc2)n1,.,.,.,.,-1.9%,.
N#CC1=C(N)Oc2cc(N)ccc2C1c1ccccc1F (stereo unspecified),32.5,8.2µM*,7.31µM*,14.6µM*,2.5%,16.4µM*
O=C(CN1C(=O)NC(c2ccc(Cl)cc2)C2=C1COC2=O)Nc1ccc(Cl)cc1F (stereo unspecified),.,.,.,.,8.91µM*,.
CC(C)c1ccc(NC(=O)COc2ccc(C3SCCS3)cc2)cc1,12.8,23.1µM*,?,-0.3%,10.9%,-6.4%
CCc1ccc(OCC(=O)NC(NC(=S)Nc2ccccc2C)C(Cl)(Cl)Cl)cc1 (stereo unspecified),-15.1,?,?,16.4µM*,-3.0%,?
C#CCNC(=O)C[C@@H]1C[C@@]2(C(=O)OCC)CCC=C2N(CCC2=CCCCC2)C1=O,3.1,?,?,14.2%,-12.5%,1.5%
Cc1nc(Nc2ccc(C(=O)O)cc2)nc(Nc2ccc(C(=O)O)cc2)c1[N+](=O)[O-],-3.0,5.9%,-6.5%,-2.6%,-17.0%,-0.1%
O=c1oc(-c2cccs2)nc2sc3c(c12)CCCC3,32.9,-11.4%,-22.4%,-0.5%,5.6%,-0.1%
Cc1ccccc1Cn1c2ccccc2c2cnn(CC(=O)NCCc3ccccc3)c(=O)c21,.,?,16.4µM*,.,-13.7%,.
COc1ccc2cc(C(=O)C3CCCN(C(=O)CCc4cnn(C)c4)C3)ccc2c1 (stereo unspecified),-56.5*,?,?,-1.6%,-14.3%,-8.3%
CC(C)Cn1c(N)c(C(=O)COC(=O)c2ccc3c(c2)OCCO3)c(=O)n(C)c1=O,-4.4,20.6µM*,18.4µM*,-0.6%,0.0%,-1.3%
Cc1cc2oc(=O)cc(CN3CCOC(C)C3)c2cc1Cl (stereo unspecified),.,.,.,.,-2.4%,.
CCOC(=O)[C@H]1[C@H]2COc3ccc(Cl)cc3[C@@H]2N2C(=O)CN(Cc3ccc(F)cc3)C(=O)[C@@]12C,-3.1,?,?,12.8%,1.0%,-1.6%
Cc1cc(C)cc(N(C(=O)c2nsc(Cl)c2Cl)C(C(=O)NC2CCCC2)c2ccc(O)cc2)c1 (stereo unspecified),-79.5*,?,-80.3%,-18.1%,-12.1%,?
CCCNC(=O)NC(=O)CSc1nc2ccccc2c(=O)n1CC1CCCO1 (stereo unspecified),.,.,.,.,3.0%,.
CC(C)(C)n1nc(-c2ccc(Cl)cc2)c2c(N)ncnc21,-9.2,18.4µM*!,8.2µM*!,-19.8%,9.6%,?
CCCCNC(=O)C1(C)CCCCCN1Cc1cc2ccccc2o1 (stereo unspecified),-25.8,?,18.4µM*,?,-20.2%,?
CCCCOc1ccc(CC(N)=O)cc1,.,-13.9%,-2.1%,16.1%,.,19.0%
O=c1[nH]c2cc3c(cc2cc1C(c1nnnn1Cc1ccccc1)N1CCCCCC1)OCCO3 (stereo unspecified),-14.9,?,16.4µM*,-19.3%,-8.1%,-4.3%
Cc1c(O)ccc2c(CN3CCN(C)CC3)cc(=O)oc12,.,.,.,.,76.9%,.
Cc1ccc(SCCOc2ccccc2C=O)cc1,.,.,.,.,-42.1%,.
COc1ccc(S(=O)(=O)NCCS(=O)(=O)N2CCN(c3ccccc3)CC2)cc1,3.2,?,?,-10.0%,-11.6%,-4.3%
Cc1ccc(Sc2cc(C(F)(F)F)nc(N(C)C)n2)cc1,-21.4,?,?,0.5%,-3.8%,-1.9%
C/C=C/c1ccc(OCC(=O)Nc2ccc(OC)c(OC)c2)c(OC)c1,-25.0,23.1µM*,16.4µM*,-25.5%,0.0%,-17.4%
COc1ccc(-c2nc(N)n(C(=O)c3ccc(Cl)cc3)n2)cc1,.,.,.,.,-8.0%,.
Cc1cc(=O)oc2cc(OCC(=O)NCCc3c[nH]c4ccc(F)cc34)ccc12,-25.2,13.1%,-17.7%,4.8%,4.1%,12.6%
Cc1ccc(C(=O)NCC(c2ccc(Cl)cc2)N2CCCCC2)cc1 (stereo unspecified),.,13µM*,11.6µM*,.,-16.4%,.
CCn1c(=O)cc(OCC(=O)Nc2ccc(C)cn2)c2ccccc21,27.2,?,?,-0.1%,0.0%,7.1%
